This note sets out measurements from PubChem BioAssay (Tox21).

SMILES strings stand for the structures. Inconclusive results are not listed. Unmarked numbers belong to inactive results. The source made the active and inactive calls. Calls follow the shape of the dose curve; as a rule, active = well fitted activation curve with a large enough effect in the repeat runs; inconclusive = weak or mixed curves; inactive = no such curve, though single readings can be large or run the other way.
% is scaled to controls: 0 for no effect and ±100 for the full control effect; potency is read from the fitted curve at half-maximal effect.

Chain of Nuclear receptor subfamily 1 group I member 2 (Homo sapiens) (O75469 whole entry, looked up): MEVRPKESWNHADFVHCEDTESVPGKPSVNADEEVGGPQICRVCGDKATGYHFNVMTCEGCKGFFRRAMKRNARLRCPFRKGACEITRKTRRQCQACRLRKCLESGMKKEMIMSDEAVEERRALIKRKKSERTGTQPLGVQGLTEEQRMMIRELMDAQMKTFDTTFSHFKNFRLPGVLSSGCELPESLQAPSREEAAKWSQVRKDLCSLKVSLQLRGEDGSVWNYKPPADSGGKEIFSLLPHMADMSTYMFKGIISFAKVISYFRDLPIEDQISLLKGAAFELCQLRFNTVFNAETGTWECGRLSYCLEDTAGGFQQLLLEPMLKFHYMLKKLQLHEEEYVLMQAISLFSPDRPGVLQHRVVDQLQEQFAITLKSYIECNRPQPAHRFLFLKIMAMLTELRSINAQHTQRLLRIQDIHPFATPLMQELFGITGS

In the assay the target is Nuclear receptor subfamily 1 group I member 2 (Homo sapiens) (UniProt O75469). The assay can be described thus: Human pregnane X receptor (PXR) small molecule agonists, qHTS assay (AID 1346982). Also: nearly all actives have a fitted effect of over 35% in size. Conditions: PXR-Luc HepG2, CYP3A4 luciferase reporter, 24 h; series mostly up to 92.4 µM; activation: at the top concentration. From the text:
National Center for Advancing Translational Sciences [NCATS]
NIH Chemical Genomics Center [NCGC]
U.S. Environmental Protection Agency [EPA]
National Institutes of Environmental Health Sciences [NIEHS]
National Toxicology Program [NTP]
The human pregnane X receptor (hPXR) regulates the expression of several drug metabolizing enzymes and induction of these proteins is a major mechanism for developing drug resistance in cancer. One such key enzyme catalyzing the drug metabolism is cytochrome P450 3A4 (CYP3A4). Changes in CYP3A4 expression affect drug metabolism, thereby reducing the therapeutic efficacy and altering toxicological response to a drug and which finally causes adverse drug interaction. To screen Tox21 libraries for compounds that activate hPXR-mediated CYP3A4 gene expression, PXR-Luc HepG2 cells were used.
PXR-Luc HepG2 cells were dispensed at 2,000 per well in 5uL of assay medium containing 5% charcoal-stripped FBS into white solid bottom 1536-well plates (Corning Life Sciences, Corning, NY) using a Multidrop Combi (Thermo Scientific, Waltham, MA) dispenser. The assay plates were incubated at 37 C and 5% CO2 for 5hr, and then 23nL of compounds dissolved in DMSO and positive control were transferred using a Pintool station (Wako, San Diego, CA). The assay plates were incubated at 37C and 5% CO2 for 24hr. For luciferase read, 4uL of ONE-Glo reagent (Promega Corporation, Madison, WI) was added to each well of the assay plates using Flying Reagent Dispenser (FRD, Aurora Discovery, San Diego, CA) and incubated the assay plates at room temperature for 30min. The luminescence signal was quantified using a ViewLux plate reader (Perkin Elmer, Shelton, CT).
For `CS(=O)(=O)Cl`, the “activation” value is 2.41%.

As to `O=c1[nH]c2ccccc2n1C1CCNCC1`, the “activation” value was 8.1% [at 42.5 µM].

Consider `CCOC(=O)C(Cl)Cc1cc(-n2nc(C)n(C(F)F)c2=O)c(F)cc1Cl` (stereo not given), for which the “activation” value is 10.5%.

As to `Cc1ccc(Cl)c(O)c1`, the “activation” value was -4.06% [at 42.5 µM].

Take `Cc1cccc2sc3nncn3c12`: the Potency is 34.4 µM (active).

In the case of `C=C(Cl)CSC(=S)N(CC)CC`, the “activation” value was 2.68%.

Take `CN(C)C1CCCCC1`: the “activation” value was 8.67%.

In the case of `COc1cccc(C=O)c1`, the “activation” value is 6.57%.

`NCCOS(=O)(=O)O`: the “activation” value is 1.51%.

`CNC(=O)Oc1ccccc1C(C)C`: the “activation” value is 26.7%.

As to `O=C(O)C(Cl)Br` (stereo not given), the “activation” value is 11.7%.

For the molecule `Cn1c(N)nc2c3cccnc3ccc21`, the Potency was 51.8 µM (active).

For the molecule `C=CCc1cc(OC)c2c(c1)OCO2`, the Potency is 36 µM (active).

Consider `N[C@@H]1C[C@H]1c1ccccc1`, for which the “activation” value is -4.01% [at 42.5 µM].

Take `O=c1[nH]c2ccccc2o1`: the “activation” value was 7.82%.

As to `C=C1C[C@@H]2[C@H](CC[C@]3(C)C(=O)CC[C@@H]23)[C@@]2(C)C=CC(=O)C=C12`, the Potency is 26.6 µM (active).

For `CCCN1CCC[C@@H]2Cc3[nH]ncc3C[C@H]21`, the “activation” value is -3.53% [at 42.5 µM].

With `CCOC(=O)N(C)N=O`, the “activation” value was -2.4%.

In the case of `O=CCCl`, the “activation” value was 2.94%.

Take `CCCOc1nn(C(=O)NS(=O)(=O)c2ccccc2C(=O)OC)c(=O)n1C`: the “activation” value is -22.5%.

As for `ClCCN1CCCC1`, the “activation” value is -2.55% [at 42.5 µM].

For the molecule `CCC(CC)(CNC(=O)CCCO)c1cccc(OC)c1`, the “activation” value was 7.23% [at 42.5 µM].

`CCSC(=O)Cl`: the “activation” value was 4.69%.

In the case of `CCCCCCCC(=O)Cl`, the Potency was 61.6 µM (active).

In the case of `ClCC1CO1` (stereo not given), the “activation” value is 3.45%.

`O=C/C=C/c1ccco1`: the “activation” value was 2.27%.

Turning to `CCCN1CCC[C@@H]2Cc3nc(N)ncc3C[C@H]21`, the “activation” value was -10.1% [at 42.5 µM].

For `BrCc1ccc(Br)cc1`, the “activation” value is 5.07%.

As for `CCCC(C)(COC(N)=O)COC(N)=O`, the Potency is 51.5 µM (active).

Take `NC(=O)CS(=O)C(c1ccccc1)c1ccccc1` (stereo not given): the “activation” value was -5.09% [at 42.5 µM].

Consider `CCCCCCCCBr`, for which the “activation” value is 8.66%.

As for `C=C(C)[C@H]1CN[C@H](C(=O)O)[C@H]1CC(=O)O`, the “activation” value was -2.71% [at 42.5 µM].

Consider `CCC1(c2ccccc2)C(=O)N(COC)C(=O)N(COC)C1=O`, for which the “activation” value was 37.3% [at 42.5 µM].

`CCCCOC(C)=O`: the “activation” value is 5.92%.

Regarding `CN(CCO)CCO`, the “activation” value is 17.5%.

With `CCOP(=S)(OCC)SCCl`, the “activation” value is 7.14%.

As to `O=C(Cl)c1ccccc1`, the “activation” value was -5.69%.

In the case of `O=C(NC(=O)c1c(F)cccc1F)Nc1cc(Cl)c(F)c(Cl)c1F`, the “activation” value is 15.1%.

With `COc1ccccc1OC`, the “activation” value was 4.89%.

`Brc1c(Br)c(Br)c(Br)c(Br)c1Br`: the activation is 1.3% [at 8.39 µM].
